Experimental findings from PubChem BioAssay (NCATS) are described below.

The structures appear in SMILES notation. Inconclusive results are not listed. Calls of active or inactive are those of the source. Calls come from the whole dose curve.

The experiment deals with Vitamin D3 receptor (Homo sapiens) (UniProt P11473). Put plainly: qHTS assay for small molecule agonists of vitamin D receptor signaling (AID 588543). The settings on record: HEK293T VDR-UAS-bla, beta-lactamase ratio, 16 h; series mostly up to 76.8 µM. The text has this:
NIH Chemical Genomics Center [NCGC]
U.S. Environmental Protection Agency [EPA]
National Institutes of Environmental Health Sciences [NIEHS]
National Toxicology Program [NTP]
The Vitamin D receptor (VDR) is a member of nuclear hormone receptor superfamily and it plays a critical role in calcium homeostasis and bone metabolism. It plays a role in inducing cell differentiation, inhibiting cell growth and in thrombogenicity. So, VDR that mediates these effects represents a pharmacological target in prevention and treatment of hyperproliferative malignancies, such as cancer and psoriasis, cardiovascular, immunological, inflammatory and renal diseases etc.
NCGC Assay Protocol Summary
Using a beta-lactamase reporter-gene under control of Vitamin D receptor (VDR) response element, a cell-based assay [GeneBLAzer (VDR -UAS-bla assay developed by Invitrogen] was used to measure VDR ligands signaling. GeneBLAzer VDR -UAS-bla HEK293T cells were used with assay medium containing 2% charcoal-stripped FBS. The assay was performed in clear bottom black Greiner 1536-well plates. 1-alpha,25-Dihydroxy vitaminD3 was used as a positive control in the screen. Library compounds were measured for their ability to stimulate the reporter gene activity. Compounds were screened in a titration series in 1536-well format. The fluorescence intensity (405 nm excitation, 460/530 nm emission) was measured using an EnVision plate reader. Data was normalized relative to 1-alpha,25-Dihydroxy vitaminD3 control (50 nM, 100%) and DMSO only wells (basal, 0%). Concentration-response titration points for each compound were fitted to the Hill equation yielding concentrations of half-maximal stimulation (EC50) and maximal response (efficacy) values.
qHTS protocol for VDR beta-lactamase assay in agonist mode
[Step] [Parameter] [Value] [Description]
1. Reagent; 6 uL; 2000 cells/well
2. Incubation; 37 C for 5 hrs
4. Controls (1-alpha,25-Dihydroxy vitaminD3); 23 nL,
- Final concentrations of 50 nM and 15 nM in two columns
5. Incubation; 37 C for 16 hrs
6. Detection reagent; 1 uL of CCF4-dye
7. Incubation; RT for 2 hrs
8. Detection; Fluorescence; Envision plate reader
(In general: In qHTS, concentration-response curves come from the screen itself.)
`CN1CCC[C@H]1c1cccnc1`: the result was inactive. As for `c1cnc2c(c1)ccc1cccnc12`, the outcome was inactive. The result for `CCCOC(=O)c1ccc(O)cc1` reads “inactive”. In the case of `O=C(O)c1ccccc1Nc1cccc(C(F)(F)F)c1`, the result was inactive. For `O=C(OCc1ccccc1)c1ccccc1`, the outcome was inactive. The result for `Oc1ccccc1O` reads “inactive”; that for `Nc1nc2ccc([N+](=O)[O-])cc2s1`, “inactive”. For the molecule `O=C(O)/C=C\C(=O)O`, the outcome was inactive. Take `c1ccc2sc(SSc3nc4ccccc4s3)nc2c1`: the result was inactive. On to `Nc1ccc(O)c([N+](=O)[O-])c1`, for which the result was inactive. The result for `O=c1cc(-c2ccccc2)oc2ccccc12` reads “inactive”.

As for `CC(C)NCC(O)COc1cccc2ccccc12` (stereo not given), the result was inactive. For `O=C(O)c1cc(O)c(O)c(O)c1` the value was “inactive”; for `N=C1N=C(N)c2cc3ccccc3cc21`, “inactive”. The result for `O=C1CN(/N=C/c2ccc([N+](=O)[O-])o2)C(=O)N1` reads “inactive”. For `CC(C)OC(=O)c1cc(C(=O)OC(C)C)cc([N+](=O)[O-])c1` the value was “inactive”; for `O=C(O)[C@H](O)[C@@H](O)[C@H](O)[C@H](O)CO`, “inactive”. On to `Nc1cc(-c2ccncc2)c[nH]c1=O`, for which the outcome was inactive. For `S=c1[nH]c2ccccc2s1`, the result was inactive.

For the molecule `COc1cc(CNC(=O)CCCC/C=C/C(C)C)ccc1O`, the result was inactive. Consider `CCCCCCCCCCCCCCCC(=O)OC(C)C`, for which the outcome was inactive. With `Nc1ccc(O)c(C(=O)O)c1`, the result was inactive.

Take `CN(C)c1ccc(N=NS(=O)(=O)O)cc1`: the outcome was inactive.

As for `C=CCCCCCCCCC(=O)O`, the outcome was inactive. For `Nc1ccc([N+](=O)[O-])cc1O` the value was “inactive”.
